In all, about 52,000 compounds went through this assay and about 4,300 (8.3%) were called active. What follows is part of a selection rich in actives, with near analogues and random picks from the rest. Unmarked numbers belong to inactive results. No stated cut-off is given here; in the data, active means survival mostly below about 52% (no sharp cut-off); inactive means mostly above about 56%.

These results are taken from PubChem BioAssay AID463173 (ICCB-Longwood Screening Facility, Harvard Medical School, 2010).

In this test the test system is DeltatarO mutant. Briefly: S. aureus survival, RN4220 and DeltatarO strains – OD600, teichoic acid synthesis inhibitors, primary screen (AID 463173). The settings on record: S. aureus RN4220 wild type/DeltatarO growth, OD600, 18 h, active compounds read low, screened at 18.75 µg/mL (by protocol).
For the compound `CCc1c(C)c2ccc3c(c2oc1=O)CN(Cc1ccccc1)CO3`, the survival was 99%.
For `COc1ccc(N2CCN(C(=O)CN3C(=O)COc4ccc(S(=O)(=O)N5CCC(C)CC5)cc43)CC2)cc1`, the survival was 81%.
The value for `CCC(Sc1nc2cc(OC)c(OC)cc2c(=O)n1Cc1ccc(Cl)cc1)C(=O)NCCOC` (centres undefined) was 91%; that for `COc1cccc(C(=O)Nc2ccc(C(=O)OCc3cc(=O)n4nc(C5CC5)sc4n3)cc2)c1` was 79%.
As to `CCc1ccc(NC(=O)Cn2c(=O)n(CCCC(=O)NCCc3ccc(OC)c(OC)c3)c(=O)c3ccccc32)cc1`, the survival is 77%.
With `CCCOc1ccc(C2c3c(-c4ccccc4O)n[nH]c3C(=O)N2CCc2ccccc2)cc1OCC` (centres undefined), the survival is 53%.
Take `CCc1ccc(-c2nn(CC(=O)NCc3ccccc3)c3c2cnc2ccc(F)cc23)cc1`: the survival is 92%.
Turning to `CCOc1ccccc1CNC(=O)CN1C(=O)CCn2nc(-c3cn(C)c4ccccc34)cc21`, the survival was 66%.
In the case of `CCOc1ccc(CNC(=O)CN2C(=O)CCn3nc(-c4cn(C)c5ccccc45)cc32)cc1OC` it was -4% (active).
`COc1ccc(CNC(=O)CN2C(=O)CCn3nc(-c4cn(C)c5ccccc45)cc32)cc1`: the survival was 96%.
Regarding `CCc1ccccc1NC(=O)CSc1nnc(-c2ccc(OC)cc2)s1`, the survival was 80%.
As for `Cc1ccc(C(=O)Nc2ccc3nc(SCC(=O)N4CCCc5ccccc54)sc3c2)cc1`, the survival was 80%.
Consider `CCOc1ccc(CNc2cc(C)nc3nc(-c4cccc(C)c4)nn23)cc1OC`, for which the survival was 95%.
For `CCCCN(CC)CCCNC(=O)CN1C(=O)CSc2ccc(S(=O)(=O)N3CCOCC3)cc21`, the survival was 97%.
On to `Cc1ccc(CN2CCC(CNC(=O)Nc3ccccc3F)CC2)cc1`, for which the survival is 113%.
The value for `O=C(NCC1CCN(Cc2ccccc2F)CC1)Nc1ccc(F)c(Cl)c1` was 100%; that for `Cc1ccc(CN2CCC(CNC(=O)Nc3cccc(Cl)c3C)C2)cc1` (centres undefined) was 75%.
With `O=C(NCC1CCN(Cc2cccc(Cl)c2)CC1)Nc1ccc(F)c(Cl)c1`, the survival is 55%.
Consider `O=C(NCC1CCN(Cc2cccc(Cl)c2)CC1)Nc1cc(Cl)ccc1Cl`, for which the survival was 17% (active).
On to `Cc1ccc(NC(=O)NCC2CCN(Cc3cccc(Cl)c3)CC2)cc1Cl`, for which the survival is -5% (active).
As for `COc1ccc(Cn2ccnc2SCC(=O)Nc2ccc3c(c2)OCCO3)cc1`, the survival was 94%.
On to `CCCCc1ccc(NC(=O)c2cc3c(=O)n4ccccc4nc3s2)cc1`, for which the survival is 89%.
In the case of `CCOC(=O)CNC(=O)c1cc2c(=O)n3cccc(C)c3nc2n1C`, the survival was 102%.
Turning to `CCCCN(CCCC)C(=O)c1cc2c(=O)n3cccc(C)c3nc2s1`, the survival is -13% (active).
For the compound `O=C(NCc1ccc(F)cc1)c1cc2c(=O)n3ccccc3nc2s1`, the survival is 140%.
As for `CCCCN(CCCC)C(=O)c1cc2c(=O)n3ccccc3nc2s1`, the survival is 39% (active).
Consider `Cc1cccn2c(=O)c3cc(C(=O)NC(C)C)n(C)c3nc12`, for which the survival is 53% (active).
On to `CCCCN(CC)C(=O)c1cc2c(=O)n3cccc(C)c3nc2s1`, for which the survival was 54%.
The value for `CCCN(CCC)C(=O)c1cc2c(=O)n3cccc(C)c3nc2s1` was 56%.
On to `CCCCN(CC)C(=O)c1cc2c(=O)n3ccccc3nc2n1C`, for which the survival was 50%.
For `Cc1cccn2c(=O)c3cc(C(=O)NC(C)(C)C)n(C)c3nc12`, the survival was 61%.
`CCCCN(CC)C(=O)c1cc2c(=O)n3cccc(C)c3nc2n1C`: the survival is 56% (active).
Consider `CCCN(CCC)C(=O)c1cc2c(=O)n3cccc(C)c3nc2n1C`, for which the survival is 62%.
On to `O=C(Nc1ccc2nn(-c3ccccc3)nc2c1)c1ccc(-c2cccc(Cl)c2)o1`, for which the survival is 105%.
For the compound `Cc1ccc(NS(=O)(=O)c2ccc3c(c2)CC(=O)N3)cc1Cl`, the survival is 47% (active).
For `COc1cccc(-n2nnc3c(sc4nc(C)cc(C)c43)c2=O)c1`, the survival is 91%.
Consider `CN(C(=O)c1cc2c(Cl)nc3ccccc3c2s1)c1cccc(C(F)(F)F)c1`, for which the survival is 72%.
Turning to `COc1cc(-c2ccno2)ccc1S(=O)(=O)N1CCN(c2ccccc2)CC1`, the survival is 72%.
In the case of `O=C(Nc1ccc2c(c1)CCC2)C1CCN(c2ccc(S(=O)(=O)N3CCCC3)cc2)CC1`, the survival is 103%.
As for `CCOC(=O)c1cnc(SC)nc1Nc1ccccc1`, the survival is 84%.
As for `O=c1c2ccc(N3CCOCC3)c3cccc(c32)c2nc3ccccc3n12`, the survival is 90%.
In the case of `Cc1ccc(N2CCN(S(=O)(=O)c3nnc(NC(=O)c4ccc(C(C)C)cc4)s3)CC2)cc1`, the survival was 42% (active).
On to `CNC(=O)c1cnc2sc(N3CCC(C)CC3)nn2c1=O`, for which the survival was 78%.
Regarding `Cc1ccc(NC(=O)c2ccc3nc(Cc4ccccc4)oc3c2)cc1F`, the survival was 25% (active).
In the case of `Nc1c(S(=O)(=O)Cc2ccccc2)sc2nc3c(cc12)CCCC3` it was 49%; in that of `COc1ccc(NC(=O)C2=C(C)Nc3ncnn3C2c2cccn2C)cc1` (centres undefined), 89%.
For `CCOc1ccc(NC(=O)CCNS(=O)(=O)c2cccc3nsnc23)cc1`, the survival was 52%.
Take `COC(=O)c1ccc(NC(=O)CSc2nc3cc4ccccc4cc3[nH]2)cc1`: the survival was 65%.
The value for `Cc1ccc(NC(=O)C2CCN(C(=O)c3sc4nc[nH]c(=O)c4c3C)CC2)cc1F` was 89%; that for `Cc1cc(F)ccc1NC(=O)c1csc2c1CCC(C)C2` (centres undefined) was 89%; that for `COc1ccc(C(=O)Nc2ccccc2C(=O)Nc2ccccn2)cc1` was 94%.
For `O=C(Nc1ccc(F)cc1Cl)c1cnc(N2CCOCC2)c2ccccc12`, the survival is 104%.
As to `Cn1ncc(C(=O)N2CCN(c3ccccc3)CC2)c1C1CCN(C(=O)OC(C)(C)C)CC1`, the survival is 78%.
Take `Cc1cc(C)nc(-n2nc(C)c3c2N(C)C(=O)CC3c2ccc(Cl)cc2)n1` (centres undefined): the survival is 73%.
Turning to `COc1ccc(OC)c(CNS(=O)(=O)c2ccc3[nH]c4c(c3c2)CCCCC4)c1`, the survival is 79%.
As to `Cc1nc2cccnc2n1-c1cccc(C(=O)NCCc2ccc(S(N)(=O)=O)cc2)c1`, the survival is 85%.
Take `COc1ccc(-c2cc(C(F)(F)F)nc(SCCC(=O)Nc3cccc(OC)c3)n2)cc1`: the survival is 69%.
As for `CCOC(=O)c1cccc(Nc2ccc3cc(S(=O)(=O)N4CCCCC4)ccc3n2)c1`, the survival is -1% (active).
The value for `Cc1cc(Nc2cccc(O)c2)c2cccc(Br)c2n1` was 61% (active).
With `O=C1C2=C(Nc3ccccc3SC2c2ccc(Cl)c(Cl)c2)c2ccccc21` (centres undefined), the survival was 22% (active).
In the case of `CCOC(=O)c1c(S(=O)(=O)NCC(=O)N(C)Cc2ccccc2)c(C)n(C)c1C`, the survival was 89%.
Consider `OCCNc1nc(-c2cccnc2)nc2ccccc12`, for which the survival is 93%.
`Cc1sc(NC(=O)C2c3ccccc3Oc3ccccc32)c(C(=O)OC(C)C)c1C`: the survival was 59%.
Turning to `CCOC(=O)c1ccc(Nc2nc3ccc(C(=O)c4ccccc4)cc3n3c(C)nnc23)cc1`, the survival was 109%.
With `COc1ccc(CCN2C(=O)c3[nH]nc(-c4ccccc4O)c3C2c2ccc(OC)c(OC)c2)cc1` (centres undefined), the survival is 45% (active).
The value for `COc1ccc(CNC(=O)c2cc(-c3ccc(Cl)cc3)n[nH]2)cc1` was 78%.
In the case of `c1ccc(CNc2nnnn2-c2ccccc2)cc1` it was 93%; in that of `CCc1ccc(-c2nc(CN3CCCC(C(=O)NCc4ccc(C)cc4)C3)c(C)o2)cc1` (centres undefined), 73%; in that of `Cc1nn(Cc2ccc(F)cc2)c(C)c1NC(=O)c1noc2c1CCc1ccccc1-2`, 63%.
Regarding `O=C(Nc1cc(C(F)(F)F)ccc1Cl)c1cc(-c2cccs2)nc2ccccc12`, the survival is 86%.
In the case of `CC(C)c1ccccc1NC(=O)C(Cc1c[nH]c2ccccc12)NC(=O)OC(C)(C)C` (centres undefined) it was 162%; in that of `CC(=O)Nc1nonc1-c1nnc(SCC(=O)Nc2ccccc2)n1-c1ccccc1`, 39% (active).
For the compound `O=C(Nc1cccc(C(=O)OCc2cc(=O)n3nc(C4CC4)sc3n2)c1)c1cccc(Cl)c1`, the survival was 80%.
Regarding `O=C(Cn1c(-c2cccs2)cc2cc(F)ccc21)NCCc1ccc(Cl)cc1`, the survival is 91%.
Consider `CCOC(=O)c1cnc2ccc(C)cc2c1Nc1ccc(N(CC)CC)cc1`, for which the survival was -5% (active).
As to `CCc1ccc(-n2nc(CO)c(C(=O)NCc3cccnc3)n2)cc1`, the survival is 51%.
Take `Cc1cc(C)cc(OCC(=O)Nc2cccc3cccnc23)c1`: the survival was 73%.
Consider `Cc1ccc(Cl)cc1N1CCN(C(=O)CCCCCn2c(=O)[nH]c3ccccc3c2=O)CC1`, for which the survival is 78%.
Consider `Cc1ccc(C(=O)Nc2sc3c(c2C(=O)NCc2ccco2)CCC(C(C)(C)C)C3)cc1` (centres undefined), for which the survival was 64%.
Take `Cc1cc(C)cc(NC(=O)Cn2nnc(C(=O)Nc3cc(C)cc(C)c3)c2N)c1`: the survival was 74%.
Turning to `CCn1ccc2cc(S(=O)(=O)N3CCCN(C(=O)Nc4ccccc4OC)CC3)ccc21`, the survival was 80%.
As for `COc1ccc(-c2nc3n(n2)C(c2ccccc2OC)C(C(=O)Nc2cccnc2)=C(C)N3)cc1` (centres undefined), the survival was 80%.
As to `CSc1ccc(CCNC(=O)CCc2c(C)nc3c(c(C)nn3-c3ccc(C)c(C)c3)c2C)cc1`, the survival was 91%.
Regarding `CCOC(=O)c1cc(OC(=O)c2ccc(OC)c(OC)c2)n(-c2ccccc2)n1`, the survival is 67%.
The value for `Cc1cn(C(=O)c2ccccc2)c(=O)[nH]c1=O` was 57% (active); that for `COc1ccc(-c2nc3c4ccccc4n(CC(=O)Nc4cc(F)ccc4F)c(=O)n3n2)cc1` was 84%; that for `O=C(NCCCN1CCOCC1)C1CC(c2ccccc2O)=NO1` (centres undefined) was 97%.
Turning to `Cc1ccc2c(c1C)NC(C(=O)O)C1CC=CC21` (centres undefined), the survival was 85%.
For `O=C1CC(Sc2ncccc2C(=O)O)C(=O)N1` (centres undefined), the survival is 95%.
